Where “and” joins values, the source holds several entries; their conditions need not be identical. Equal values may be shown once. The whole screen tested about 5,500 compounds, of which about 2,000 (36%) were called active. Roughly 18% stayed inconclusive and do not appear here. Rule as the data show it: active = normalized growth mostly below about 0.91 (no sharp cut-off); inconclusive = no clear call, values can overlap the other calls; inactive = mostly above about 0.92. This is one part of the list.
Assay: chemical genetic growth profiling, strain panel (AID 1159580);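 also: tested at 20 µM; growth read once vehicle control cultures reached saturation at 30 °C; 1 = growth at the plate median or of vehicle wells; lower values mean less growth of the strain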
Details: S. cerevisiae deletion strains, growth OD

Measured: normalized growth

c1ccc2c(CC3=NCCN3)cccc2c1
inactive: locus YAL013W, strain DEP1, stronger effect = lower value 1.01 | locus YAL021C, strain ccr4, stronger effect = lower value 0.944 | locus YAL026C, strain drs2, stronger effect = lower value 0.982 | locus YAL030W, strain snc1, stronger effect = lower value 0.986 | locus YBL061C, strain skt5, stronger effect = lower value 0.985 | locus YBR009C, strain hhf1, stronger effect = lower value 0.987 | locus YBR021W, strain FUR4, stronger effect = lower value 0.999 | locus YBR023C, strain chs3, stronger effect = lower value 0.984 | locus YBR171W, strain sec66, stronger effect = lower value 0.976 | locus YBR229C, strain ROT2, stronger effect = lower value 1.01 | locus YBR231C, strain swc5, stronger effect = lower value 0.985 | locus YBR279W, strain paf1, stronger effect = lower value 0.99 | locus YCL011C, strain gbp2, stronger effect = lower value 0.97 | locus YCL016C, strain dcc1, stronger effect = lower value 0.996 | locus YCL029C, strain bik1, stronger effect = lower value 1.03 | locus YCL061C, strain MRC1, stronger effect = lower value 0.981 | locus YCL069W, strain vba3, stronger effect = lower value 0.955 | locus YCR088W, strain abp1, stronger effect = lower value 0.98 | locus YDL005C, strain med2, stronger effect = lower value 0.962 | locus YDL035C, strain GPR1, stronger effect = lower value 1.01 | locus YDL040C, strain nat1, stronger effect = lower value 0.971 | locus YDL074C, strain BRE1, stronger effect = lower value 1.01 | locus YDL101C, strain DUN1, stronger effect = lower value 1.01 | locus YDL134C, strain PPH21, stronger effect = lower value 1.01 | locus YDL185W, strain tfp1, stronger effect = lower value 1.01 | locus YDL192W, strain arf1, stronger effect = lower value 1.02 | locus YDR001C, strain nth1, stronger effect = lower value 0.99 | locus YDR069C, strain doa4, stronger effect = lower value 0.947 | locus YDR101C, strain arx1, stronger effect = lower value 1.02 | locus YDR137W, strain rgp1, stronger effect = lower value 0.985 | locus YDR150W, strain NUM1, stronger effect = lower value 1.01 | locus YDR159W, strain sac3, stronger effect = lower value 0.958 | locus YDR162C, strain NBP2, stronger effect = lower value 1 | locus YDR195W, strain ref2 0.96 | locus YDR297W, strain sur2, stronger effect = lower value 0.975 | locus YDR318W, strain mcm21, stronger effect = lower value 1.02 | locus YDR334W, strain swr1, stronger effect = lower value 0.958 | locus YDR335W, strain msn5, stronger effect = lower value 0.981 | locus YDR388W, stronger effect = lower value 1.02 | locus YDR392W, strain spt3, stronger effect = lower value 0.863 | locus YDR502C, strain sam2, stronger effect = lower value 1.02 | locus YEL003W, strain gim4, stronger effect = lower value 0.945 | locus YEL037C, strain rad23, stronger effect = lower value 0.964 | locus YEL061C, strain CIN8 (second series), stronger effect = lower value 0.965 | locus YEL061C, strain CIN8, stronger effect = lower value 1.01 | locus YER015W, strain faa2, stronger effect = lower value 0.959 | locus YER016W, strain bim1, stronger effect = lower value 0.979 | locus YER110C, stronger effect = lower value 1.02 | locus YER111C, strain swi4, stronger effect = lower value 0.968 | locus YER155C, strain BEM2 (second series), stronger effect = lower value 0.98 | locus YER155C, strain BEM2, stronger effect = lower value 1 | locus YER167W, strain BCK2, stronger effect = lower value 1.02 | locus YFR010W, strain ubp6, stronger effect = lower value 0.96 | locus YGL078C, strain dbp3, stronger effect = lower value 1.02 | locus YGL086W, strain mad1, stronger effect = lower value 1.01 | locus YGL167C, strain pmr1, stronger effect = lower value 0.98 | locus YGL173C, strain kem1, stronger effect = lower value 0.976 | locus YGL227W, strain vid30, stronger effect = lower value 0.975 | locus YGL240W, strain doc1, stronger effect = lower value 0.98 | locus YGL248W, strain PDE1, stronger effect = lower value 1.01 | locus YGL253W, strain hxk2, stronger effect = lower value 0.98 | locus YGR078C, strain PAC10, stronger effect = lower value 1.01 | locus YGR135W, strain pre9, stronger effect = lower value 1.02 | locus YGR229C, strain SMI1, stronger effect = lower value 1.01 | locus YGR252W, strain gcn5, stronger effect = lower value 0.984 | locus YHR013C, strain ard1, stronger effect = lower value 0.901 | locus YHR027C, strain rpn1, stronger effect = lower value 0.972 | locus YHR030C, strain SLT2, stronger effect = lower value 1.01 and 0.973 | locus YHR079C, strain IRE1 (second series), stronger effect = lower value 1.02 | locus YHR079C, strain IRE1, stronger effect = lower value 0.961 | locus YHR094C, strain hxt1, stronger effect = lower value 1.01 | locus YHR129C, strain ARP1, stronger effect = lower value 1 | locus YHR142W, strain chs7, stronger effect = lower value 0.978 | locus YHR200W, strain rpn10, stronger effect = lower value 1.02 | locus YIL066C, strain RNR3, stronger effect = lower value 1.01 | locus YIL073C, strain SPO22, stronger effect = lower value 1.06 | locus YIL125W, strain kgd1, stronger effect = lower value 1.01 | locus YIR030C, strain dcg1, stronger effect = lower value 1.03 | locus YJL092W, strain hpr5, stronger effect = lower value 0.968 | locus YJL095W, strain BCK1 (second series), stronger effect = lower value 0.987 | locus YJL095W, strain BCK1, stronger effect = lower value 1.01 and 1 | locus YJL115W, strain asf1, stronger effect = lower value 0.976 | locus YJL129C, strain trk1, stronger effect = lower value 0.921 | locus YJL134W, strain LCB3, stronger effect = lower value 1.01 | locus YJL154C, strain vps35, stronger effect = lower value 0.972 | locus YJL164C, strain tpk1, stronger effect = lower value 0.978 | locus YJL166W, strain qcr8, stronger effect = lower value 0.968 | locus YJL168C, strain set2, stronger effect = lower value 1.02 | locus YJL187C, strain SWE1 (second series), stronger effect = lower value 1.01 | locus YJL187C, strain SWE1, stronger effect = lower value 0.976 | locus YJR043C, strain POL32, stronger effect = lower value 1.01 | locus YJR066W, strain TOR1, stronger effect = lower value 0.928

— PubChem BioAssay AID1159580 (chemical genetic matrix, 2015)
